# This is part of a sample that, as a whole, favours compounds with a hit. Of some 79,000 tested, about 15% had one in any assay. A number with no mark means an inactive call. Calls of active or inactive are those of the source. No stated cut-off is given here; in the data, active means growth inhibition above about 70%; inactive means the rest.
# Legend:
# [1] = NCI Yeast Anticancer Drug Screen. Data for the rad52 strain (AID 147);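 further: 0% = growth of vehicle-treated control cultures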; settings: S. cerevisiae rad52 mutant growth inhibition, active compounds read high
# Method in brief: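 Measured: yeast growth inhibition. System: strain with a defined DNA damage repair alteration. Reference: vehicle-treated control cultures.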
# [2] = NCI Yeast Anticancer Drug Screen. Data for the wt1 strain (AID 149);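 further: 0% = growth of vehicle-treated wt1 cultures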; settings: S. cerevisiae wt1 strain (SPY 50644) growth inhibition, active compounds read high
# Method in brief: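 Readout: yeast growth inhibition, normalised to vehicle controls, in the wt1 strain exposed to test compounds.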
# [3] = NCI Yeast Anticancer Drug Screen. Data for the rad50EPP+ strain (AID 151);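 further: 0% = growth of vehicle-treated control cultures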; settings: S. cerevisiae rad50 mutant strain, active compounds read high
# Method in brief: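 One strain with a rad50 alteration (rad50EPP+) was compound-treated, its growth then compared to that of vehicle controls.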
# [4] = NCI Yeast Anticancer Drug Screen. Data for the mgt1 strain (AID 153); settings: S. cerevisiae mgt1 mutant growth inhibition, active compounds read high
# Method in brief: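 After exposure of the mgt1 yeast mutant to compound, growth was measured and reported as inhibition compared with vehicle controls.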
# [5] = NCI Yeast Anticancer Drug Screen. Data for the rad50 strain (AID 155);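 further: 0% = growth of vehicle-only cultures of the same strain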; settings: S. cerevisiae rad50 strain growth inhibition, active compounds read high
# Method in brief: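 Compounds were tested on a yeast strain with an engineered DNA damage repair alteration; the reported value is growth inhibition normalised to vehicle treatment.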
# [6] = NCI Yeast Anticancer Drug Screen. Data for the mec2-1 strain (AID 157); settings: S. cerevisiae mec2-1 strain, active compounds read high
# Method in brief: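 Test agents were screened against the mec2-1 yeast strain, with defined DNA repair or cell cycle alteration. Growth was scored as inhibition against vehicle-only controls.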
# [7] = NCI Yeast Anticancer Drug Screen. Data for the rad14 strain (AID 159);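 further: 0% = growth of vehicle-treated control cultures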; settings: S. cerevisiae rad14 strain growth inhibition, active compounds read high
# Method in brief: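 Compound-treated yeast with a defined DNA-repair lesion; growth inhibition normalised to vehicle-treated cultures.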
# [8] = NCI Yeast Anticancer Drug Screen. Data for the sgs1 mgt1 strain (AID 161);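 further: 0% = growth of cultures given vehicle only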; settings: S. cerevisiae sgs1 mgt1 strain, active compounds read high
# Method in brief: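 Genetically altered yeast, compound exposure, growth inhibition relative to vehicle.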
# [9] = NCI Yeast Anticancer Drug Screen. Data for the CLN2oe strain (AID 163);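 further: 0% = growth of vehicle-only control cultures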; settings: S. cerevisiae CLN2oe strain, active compounds read high
# Method in brief: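 Here, growth inhibition in a cell-cycle-altered yeast strain after compound exposure was quantified against vehicle control growth.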
# [10] = NCI Yeast Anticancer Drug Screen. Data for the cln2 rad14 strain (AID 165);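 further: 0% = growth equal to vehicle treated cultures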; settings: S. cerevisiae cln2 rad14 strain, active compounds read high
# Method in brief: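 Growth of compound-exposed yeast (cln2 rad14 genotype) measured and expressed as inhibition relative to vehicle.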
# [11] = NCI Yeast Anticancer Drug Screen. Data for the bub3 strain (AID 167); settings: S. cerevisiae bub3 mutant strain, active compounds read high
# Method in brief: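 Growth of a checkpoint-deficient yeast mutant is measured after compound exposure. Values represent inhibition relative to vehicle.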
# [12] = NCI Yeast Anticancer Drug Screen. Data for the wt2 strain (AID 169);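 further: 0% = growth of vehicle-treated yeast cultures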; settings: S. cerevisiae wt2 strain growth inhibition, active compounds read high
# Method in brief: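 Genetically defined yeast strains from a DNA-repair/cell-cycle panel were used. Compound-exposed yeast growth was measured, and the inhibition was calculated relative to vehicle treatment.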
# [13] = NCI Yeast Anticancer Drug Screen. Data for the mlh1 strain (AID 171);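 further: 0% = growth of vehicle-treated control cultures of the same strain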; settings: S. cerevisiae mlh1 strain growth inhibition, active compounds read high
# Method in brief: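 Here the genetically defined yeast mutant is grown with each compound, and the extent to which its growth falls below that of vehicle-exposed cells is reported.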
# [14] = NCI Yeast Anticancer Drug Screen. Data for the sgs1 strain (AID 173);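 further: 0% = growth of vehicle-only control cultures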; settings: S. cerevisiae sgs1 mutant, active compounds read high
# Method in brief: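 Relative growth inhibition, referenced to vehicle, was determined in a yeast strain with a defined alteration affecting DNA damage repair or cell cycle control after compound exposure.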
# [15] = NCI Yeast Anticancer Drug Screen. Data for the mlh1 rad18 strain (AID 175); settings: S. cerevisiae mlh1 rad18 strain growth inhibition, active compounds read high
# Method in brief: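 In this whole-cell yeast screen, a strain with altered DNA damage repair is challenged with compound, and its growth is measured against matched vehicle-treated controls.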
# [16] = NCI Yeast Anticancer Drug Screen. Data for the rad18 strain (AID 177); settings: S. cerevisiae rad18 mutant growth inhibition, active compounds read high
# Method in brief: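 Screen uses a yeast strain with a defined lesion in DNA damage repair; compound effect is read as loss of growth compared to untreated vehicle cultures.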
# [17] = at 5.0 µM (retest, dose inferred, filed as 0.5)
# [18] = at 50.0 µM (retest, dose inferred, filed as 5.0)
structure (smiles),measurement,setting,value
O=C1C=CC(=O)N1c1ccc2c(c1)Cc1cc(NC(=O)C(F)(F)F)ccc1-2,growth inhibition,[1]; at 1.2 µM,12%
same,growth inhibition,[1]; at 3.7 µM,24%
same,growth inhibition,[1]; at 11.0 µM,42%
same,growth inhibition,[1]; at 33.0 µM,60%
same,growth inhibition,[1]; at 100.0 µM,74% (active)
same,growth inhibition,[2]; at 1.2 µM,6%
same,growth inhibition,[2]; at 3.7 µM,15%
same,growth inhibition,[2]; at 11.0 µM,27%
same,growth inhibition,[2]; at 33.0 µM,39%
same,growth inhibition,[2]; at 100.0 µM,60%
same,growth inhibition,[3]; at 1.2 µM,29%
same,growth inhibition,[3]; at 3.7 µM,73% (active)
same,growth inhibition,[3]; at 11.0 µM,88% (active)
same,growth inhibition,[3]; at 33.0 µM,91% (active)
same,growth inhibition,[3]; at 100.0 µM,88% (active)
same,growth inhibition,[4]; at 1.2 µM,11%
same,growth inhibition,[4]; at 3.7 µM,20%
same,growth inhibition,[4]; at 11.0 µM,31%
same,growth inhibition,[4]; at 33.0 µM,57%
same,growth inhibition,[4]; at 100.0 µM,77% (active)
same,growth inhibition,[5]; at 1.2 µM,13%
same,growth inhibition,[5]; at 3.7 µM,24%
same,growth inhibition,[5]; [17],52%
same,growth inhibition,[5]; at 11.0 µM,41%
same,growth inhibition,[5]; at 33.0 µM,71% (active)
same,growth inhibition,[5]; [18],91% (active)
same,growth inhibition,[5]; at 50.0 µM,87.7% (active)
same,growth inhibition,[5]; at 100.0 µM,80% (active)
same,growth inhibition,[6]; at 1.2 µM,13%
same,growth inhibition,[6]; at 3.7 µM,26%
same,growth inhibition,[6]; [17],87% (active)
same,growth inhibition,[6]; at 11.0 µM,42%
same,growth inhibition,[6]; at 33.0 µM,62%
same,growth inhibition,[6]; [18],94% (active)
same,growth inhibition,[6]; at 50.0 µM,83.5% (active)
same,growth inhibition,[6]; at 100.0 µM,77% (active)
same,growth inhibition,[7]; at 1.2 µM,20%
same,growth inhibition,[7]; at 3.7 µM,31%
same,growth inhibition,[7]; at 11.0 µM,42%
same,growth inhibition,[7]; at 33.0 µM,66%
same,growth inhibition,[7]; at 100.0 µM,83% (active)
same,growth inhibition,[8]; [17],71% (active)
same,growth inhibition,[8]; [18],93% (active)
same,growth inhibition,[8]; at 50.0 µM,86.6% (active)
same,growth inhibition,[9]; at 1.2 µM,2%
same,growth inhibition,[9]; at 3.7 µM,11%
same,growth inhibition,[9]; at 11.0 µM,18%
same,growth inhibition,[9]; at 33.0 µM,26%
same,growth inhibition,[9]; at 100.0 µM,50%
same,growth inhibition,[10]; [17],10%
same,growth inhibition,[10]; [18],51%
same,growth inhibition,[10]; at 50.0 µM,62.9%
same,growth inhibition,[11]; at 1.2 µM,-11%
same,growth inhibition,[11]; at 3.7 µM,-5%
same,growth inhibition,[11]; [17],57%
same,growth inhibition,[11]; at 11.0 µM,7%
same,growth inhibition,[11]; at 33.0 µM,21%
same,growth inhibition,[11]; [18],90% (active)
same,growth inhibition,[11]; at 50.0 µM,84.6% (active)
same,growth inhibition,[11]; at 100.0 µM,39%
same,growth inhibition,[12]; at 1.2 µM,7%
same,growth inhibition,[12]; at 3.7 µM,21%
same,growth inhibition,[12]; at 11.0 µM,37%
same,growth inhibition,[12]; at 33.0 µM,55%
same,growth inhibition,[12]; at 100.0 µM,67%
same,growth inhibition,[13]; at 1.2 µM,16%
same,growth inhibition,[13]; at 3.7 µM,32%
same,growth inhibition,[13]; at 11.0 µM,54%
same,growth inhibition,[13]; at 33.0 µM,73% (active)
same,growth inhibition,[13]; at 100.0 µM,85% (active)
same,growth inhibition,[14]; at 1.2 µM,18%
same,growth inhibition,[14]; at 3.7 µM,37%
same,growth inhibition,[14]; at 11.0 µM,63%
same,growth inhibition,[14]; at 33.0 µM,79% (active)
same,growth inhibition,[14]; at 100.0 µM,82% (active)
same,growth inhibition,[15]; [17],91% (active)
same,growth inhibition,[15]; [18],93% (active)
same,growth inhibition,[15]; at 50.0 µM,86% (active)
same,growth inhibition,[16]; at 1.2 µM,17%
same,growth inhibition,[16]; at 3.7 µM,29%
same,growth inhibition,[16]; at 11.0 µM,53%
same,growth inhibition,[16]; at 33.0 µM,76% (active)
same,growth inhibition,[16]; at 100.0 µM,82% (active)
CC1(C)C(=O)OC(n2cc(F)c(=O)[nH]c2=O)C1=O (stereo not drawn),growth inhibition,[1]; at 1.2 µM,-32%
same,growth inhibition,[1]; at 3.7 µM,-22%
same,growth inhibition,[1]; at 11.0 µM,-27%
same,growth inhibition,[1]; at 33.0 µM,-8%
same,growth inhibition,[1]; at 100.0 µM,26%
same,growth inhibition,[2]; at 1.2 µM,-39%
same,growth inhibition,[2]; at 3.7 µM,-43%
same,growth inhibition,[2]; at 11.0 µM,-18%
same,growth inhibition,[2]; at 33.0 µM,-36%
same,growth inhibition,[2]; at 100.0 µM,1%
same,growth inhibition,[3]; at 1.2 µM,-30%
same,growth inhibition,[3]; at 3.7 µM,-29%
same,growth inhibition,[3]; at 11.0 µM,-7%
same,growth inhibition,[3]; at 33.0 µM,21%
same,growth inhibition,[3]; at 100.0 µM,56%
same,growth inhibition,[4]; at 1.2 µM,19%
same,growth inhibition,[4]; at 3.7 µM,32%
same,growth inhibition,[4]; at 11.0 µM,34%
same,growth inhibition,[4]; at 33.0 µM,49%
same,growth inhibition,[4]; at 100.0 µM,67%
same,growth inhibition,[5]; at 1.2 µM,-11%
same,growth inhibition,[5]; at 3.7 µM,-10%
same,growth inhibition,[5]; [17],25%
same,growth inhibition,[5]; at 11.0 µM,3%
same,growth inhibition,[5]; at 33.0 µM,17%
same,growth inhibition,[5]; [18],74% (active)
same,growth inhibition,[5]; at 50.0 µM,6.6%
same,growth inhibition,[5]; at 100.0 µM,37%
same,growth inhibition,[6]; at 1.2 µM,-31%
same,growth inhibition,[6]; at 3.7 µM,-5%

# Reference: PubChem BioAssay (NCI)
